Records with an inconclusive call do not appear. A call without a number means that no potency is given here. Unmarked numbers belong to inactive results. Activity calls are given as the source filed them. Unless noted, the call rests on the fitted dose curve; in most records, active means well fitted curve in the direction sought with a large enough effect; inconclusive means small, poorly fitted or top-dose-only effect, or another doubt; inactive means no such curve, though single readings can be large; an effect the other way counts as inactive or inconclusive. Starred links: 1 amine or outer side, 2 acyl side, 3 side chain; linkers in the order of their positions; H or OH if unused. Positions of bridges follow the written chain, without caps; N, C: chain ends. Non-standard residues stand in square brackets, D forms with d. Residues, ends and D or L forms follow the SMILES beside them. ξ: configuration not given here. *: point of attachment. X3 = C[C@@H](Oc1ccc([C@H](N[*:1])C(=O)[*:2])cc1)[C@]1(/C=C\C(=O)[*:3])CO1; d(aIle) = CC[C@H](C)[C@@H](N)C(=O)O; X2 = CC(C)[C@@H](O)C(C)C(=O)*; ξNMeF = CNC(Cc1ccccc1)C(=O)O; ξT = CC(O)C(N)C(=O)O; ξS = NC(CO)C(=O)O
Tests used:
[1] = test system: NAD(P)H diaphorase (Clostridium kluyveri); assay: Diaphorse counterscreen qHTS: Assay Interference Panel against the NCATS CANVASS Library (AID 1347362); further: potency means the concentration at half of the fitted maximal effect
Summary of the method: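 Clostridium kluyveri diaphorase in PBS + 0.01% Tween-20 preincubated 15 min with compounds. Resazurin and NADH then added for 5 min at room temperature in the dark; resorufin fluorescence read (ex 525, em 598).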

[2] = KB-3-1 Cancer Cell Toxicity qHTS against the NCATS CANVASS Library (AID 1347366); further: nearly all actives have a fitted effect of over 75% in size; further: potency means the concentration at half of the fitted maximal effect
Summary of the method: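 KB-3-1 cells (500/well) in DMEM with 10% FBS were exposed to compounds for 72 h at 37C. Viability was read by CellTiter-Glo luminescence.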

[3] = biological target: Nuclear receptor subfamily 1 group I member 3 (Homo sapiens) (UniProt Q14994); assay: qHTS for Constitutive Androstane Receptor (CAR) Antagonist screened against the NCATS CANVASS Library (AID 1347372); further: potency means the concentration at half of the fitted maximal effect;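 on activity change, negative = inhibition: cells stimulated with 50 nM CITCO agonist so inhibition reflects antagonism; luciferase from CYP2B6 promoter reporter driven by hCAR in HepG2 cells; series mostly up to about 46 µM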
Nuclear receptor subfamily 1 group I member 3 (Homo sapiens), sequence (Q14994 whole entry, looked up): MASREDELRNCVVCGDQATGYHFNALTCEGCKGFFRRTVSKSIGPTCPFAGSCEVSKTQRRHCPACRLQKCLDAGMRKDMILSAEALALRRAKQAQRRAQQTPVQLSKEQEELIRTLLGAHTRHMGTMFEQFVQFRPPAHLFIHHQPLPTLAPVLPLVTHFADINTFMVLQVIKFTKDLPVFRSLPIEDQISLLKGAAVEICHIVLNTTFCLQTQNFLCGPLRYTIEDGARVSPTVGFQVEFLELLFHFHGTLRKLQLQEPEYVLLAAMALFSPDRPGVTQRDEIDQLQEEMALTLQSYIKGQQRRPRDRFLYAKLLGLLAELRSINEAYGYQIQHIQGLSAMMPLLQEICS
Summary of the method: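 Luminescence readout (ONE-Glo, 30 min RT) of CYP2B6-2.2kb reporter in HepG2-hCAR cells after 24hr, 37C treatment with compound against 50 nM CITCO; CellTiter-Fluor viability read beforehand.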

[4] = qHTS for Hypoxia signaling pathway (HIF-1) antagonists against the NCATS CANVASS Library (AID 1347374); further: nearly all actives have a fitted effect of over 60% in size; further: potency means the concentration at half of the fitted maximal effect;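 on activity change, negative = inhibition: HRE-bla ME-180 cells stimulated with cobalt chloride to stabilize HIF-1alpha; series mostly up to about 38 µM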
Summary of the method: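 Beta-lactamase reporter under HRE control in ME-180 cells; CoCl2 stimulus (60 uM solution as added), compounds 11-pt qHTS, 17 h 37C. CCF4 dye 2 h RT, 460/530 nm emission. CellTiter-Glo viability in same wells.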

[5] = qHTS for H2AX Agonists against the NCATS CANVASS Library (AID 1347378); further: potency means the concentration at half of the fitted maximal effect
Summary of the method: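 CHO-K1 cells (1000/well, overnight at 37C) exposed to compounds at several concentrations for 3 hr at 37C, 0.76% DMSO final. Lysates read by TR-FRET (phospho-H2AX S139 Eu-cryptate antibody / H2AX-d2 antibody) after 24 hr at room temperature; 665/615 nm ratio.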

[6] = qHTS assay for small molecule disruptors of mitochondrial membrane potential screened against the NCATS CANVASS Library (AID 1347389); further: nearly all actives have a fitted effect of over 60% in size; further: potency means the concentration at half of the fitted maximal effect
Summary of the method: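 Red/green fluorescence ratio read-out: J-aggregates ex 540/em 590 nm, monomers ex 490/em 535 nm. HepG2, 1 hr compound treatment, then 30 min Mito-MPS dye at 37C. 11-pt qHTS concentration series.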

[7] = qHTS for inhibitors of Wild type Zika virus screened against the NCATS CANVASS Library (AID 1347396); further: potency means the concentration at half of the fitted maximal effect
Summary of the method: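 Using ATP-based luminescence (CellTiter Glo), this screen scores rescue of Vero 766 cells from wild-type Zika killing at 72 h post-infection. Compounds are tested in a concentration series.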

[8] = qHTS for inhibitors of Rabies Virus screened against the NCATS CANVASS Library (AID 1347402; calls by dose curve; further: series mostly up to about 46 µM)
[9] = HEK-293 Cancer Cell Toxicity qHTS against the NCATS CANVASS Library (AID 1347355); further: nearly all actives have a fitted effect of over 65% in size; further: potency means the concentration at half of the fitted maximal effect; on outcome: series mostly up to about 46 µM
Summary of the method: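 1000 cells/well, 4 h pre-incubation 37 °C/5% CO2; 11-pnt titration; 72 h; CellTiter-Glo 15 min RT, luminescence.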

[10] = Viability qHTS for inhibitors of the SERCaMP assay screened against the NCATS CANVASS Library (AID 1347400); further: nearly all actives have a fitted effect of over 70% in size; further: potency means the concentration at half of the fitted maximal effect
Summary of the method: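 CellTiter-Glo luminescence readout after 48 h compound exposure (11-pnt qHTS series) of SH-SY5Y-GLuc SERCaMP MJH297 cells seeded at 1000 cells/well; bortezomib positive control.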

Compound | Potency [1] | Potency [2] | Potency [3] | Potency [4] | Potency [5] | Potency [6] | Potency [7] | outcome [8] | Potency [9] | Potency [10] | activity change, negative = inhibition [8]
CC[C@]12C=CCN3CC[C@]4(C(=C(C(=O)OC)C1)Nc1ccccc14)[C@@H]32 | inactive | inactive | inactive | inactive | inactive | inactive | inactive | inactive |  |  | 
CC[C@@H]1CN2CCc3c([nH]c4cccc(OC)c34)[C@@H]2C[C@@H]1/C(=C\OC)C(=O)OC | inactive |  | inactive | inactive | inactive | 4.67 µM (active) | inactive | inactive | 18.7 µM (active) | inactive | 
C=CC(C)(C)[C@@]12C[C@H]3C(=O)N/C(=C\c4cnc[nH]4)C(=O)N3[C@@H]1Nc1ccccc12 | inactive | inactive | inactive | inactive | inactive | inactive | inactive | inactive | inactive | inactive | 
COC1C(O)C(C)OC(OC2C(Oc3cccc4c(O)c5c(=O)oc6ccc(C)c7c(=O)oc(c34)c5c67)OC(C)C(O)C2O)C1O (configuration not stated) |  |  | 11.7 µM (active) |  | 27.3 µM (active) |  | inactive | inactive | 14.8 µM (active) | 34 µM (active) | 
COC1=C(C2=C(OC)C(=O)c3cc4c(c(O)c3C2=O)C(=O)O[C@H](C)C4)C(=O)c2c(cc3c(c2O)C(=O)O[C@H](C)C3)C1=O | 1.45 µM (active) | inactive | inactive |  | inactive |  | inactive | inactive | inactive | inactive | 
O[C@H]1C=C[C@@]23CCN(Cc4cc5c(cc42)OCO5)[C@@H]3C1 | inactive | inactive | inactive | inactive | inactive | inactive | inactive | inactive | inactive | inactive | 
C=C[C@]12C=CCN3CC[C@@]4(c5ccccc5NC(=O)[C@@H]4C1)[C@@H]32 | inactive | inactive |  | inactive | inactive | inactive | inactive | inactive | inactive | inactive | 
CCCCC1CC[C@H]2CCCC(CCC)N12 (some centres not stated) | inactive | inactive | inactive | inactive | inactive | inactive | inactive | inactive | inactive | inactive | 
CCCC[C@@H]1CC[C@H]2CCCC(CCCO)N12 (some centres not stated) | inactive | inactive | inactive | inactive | inactive | inactive | inactive | inactive | inactive | inactive | 
CO[C@H]([C@@H](C)[C@H]1O[C@]1(C)C[C@H](C)/C=C/C=C(\C)[C@H]1O[C@@H](CC(=O)O)CC[C@@H]1C)[C@@H](C)O | inactive | 0.0264 µM (active) | inactive |  | inactive | inactive |  | inactive | 0.0209 µM (active) | 0.048 µM (active) | 
CO[C@@H](C[C@@H](C)[C@@H](O)/C=C/C=C/CNC(=O)C(C)(C)[C@H](O)\C(C)=C/C=C\C=C\Cc1cnco1)[C@]1(O)[C@@H](C)C(=O)N(C)[C@@]12COC2=O |  |  |  |  |  |  |  | inactive |  |  | 
CO[C@H]1C[C@H](O[C@H]2[C@@H](O)C[C@H](O[C@H]3CC[C@]4(C=O)[C@H]5CC[C@]6(C)C(C7=CC(=O)OC7)CC[C@]6(O)[C@@H]5CC[C@]4(O)C3)O[C@@H]2C)O[C@H](C)[C@H]1O[C@H]1C[C@@H](OC)[C@@H](O[C@@H]2O[C@H](CO)[C@@H](O)[C@H](O)[C@H]2O)[C@@H](C)O1 (some centres not stated) | inactive | 0.187 µM (active) | 0.417 µM (active) | 0.118 µM (active) | inactive | inactive | inactive |  | 0.118 µM (active) | 0.135 µM (active) | 
C[C@]12CC(O)C3[C@@H](CC[C@@H]4C[C@@H](O)CC[C@]34CO)[C@@]1(O)CC[C@@H]2C1=CC(=O)OC1 (some centres not stated) | inactive | 9.35 µM (active) | 4.17 µM (active) | 2.98 µM (active) | inactive | inactive | inactive | inactive | 3.72 µM (active) | 7.6 µM (active) | 
COc1cc(C2OCC3C(c4ccc(O)c(OC)c4)OCC23)ccc1O (configuration not stated) |  |  |  |  |  |  |  |  |  |  | 3.04% [at 9.14 µM]
C/C=C1/CN2C3CC1C1=CCC(=O)N4c5ccccc5[C@@]3(C[C@@H]2C2=C[C@H]3C5CC6N(CC[C@@]67c6ccccc6N(C2=O)[C@@H]37)C/C5=C/C)[C@H]14 (some centres not stated) | inactive |  |  |  |  | inactive |  |  | 7.43 µM (active) | 42.8 µM (active) | 
CO[C@@]12c3c(C)cc(O)c4c(=O)occ(c34)C(=O)[C@@H]1[C@]13COC(=O)c4c(O)cc(C)c(c41)C(=O)[C@H]2[C@@H]3OC(C)=O |  | inactive | inactive | inactive | inactive | 16.6 µM (active) | inactive | inactive | inactive | inactive | 
C[C@]12CCC3[C@@H](CC[C@@H]4C[C@@H](O)CC[C@]34CO)[C@@]1(O)CC[C@@H]2C1=CC(=O)OC1 (some centres not stated) | inactive | 1.32 µM (active) | 4.17 µM (active) | 0.941 µM (active) | inactive |  | inactive |  | 1.87 µM (active) | 1.91 µM (active) | 
C/C=C(\C)C(=O)O[C@@H]1[C@@H](O)[C@@H]2O[C@H]3[C@H](O[C@@H](CCCCC)CCCCCCC(=O)CCC(=O)OC[C@@H](O2)[C@H]1OC(=O)/C=C/c1ccccc1)O[C@H](C)[C@H](OC(C)=O)[C@@H]3O | inactive | 0.118 µM (active) | 0.0524 µM (active) |  | inactive | 16.6 µM (active) | inactive |  | 0.118 µM (active) |  | 
CC(C)CC1C(=O)O[C@H](C(C)C)C(=O)N(C)C(CC(C)C)C(=O)O[C@@H](C(C)C)C(=O)N(C)C(CC(C)C)C(=O)O[C@H](C(C)C)C(=O)N(C)C(CC(C)C)C(=O)O[C@@H](C(C)C)C(=O)N1C (some centres not stated) |  | 9.35 µM (active) | 20.9 µM (active) |  | inactive | 7.41 µM (active) | 14.7 µM (active) | inactive | 2.35 µM (active) | 42.8 µM (active) | 
CO[C@@H](/C=C/CC/C=C/C(=O)O)[C@@H](O)[C@H](C)/C=C(\C)[C@H](O)[C@H](C)C(=O)CCCC1CC(=O)NC(=O)C1 | inactive | inactive | inactive | inactive | inactive | inactive | inactive | inactive | inactive | inactive | 
CC[C@H](C)[C@H]1NC(=O)[C@@H](NC(=O)C(C)[C@H](O)C(C)C)[C@@H](C)OC(=O)C2COC(=O)CNC(=O)/C=C\[C@]3(CO3)[C@@H](C)Oc3ccc(cc3)[C@H](NC1=O)C(=O)N(C)C(Cc1ccccc1)C(=O)NC(C(C)O)C(=O)N2 (some centres not stated) (X2-T[d(aIle)][X3][ξNMeF][ξT][ξS]; ester 1-C; linker 3-6 via G) | inactive | inactive | inactive | inactive | inactive | inactive | inactive | inactive | inactive | inactive | 
C/C=C/[C@@H]1[C@H]2C[C@@H](C)CC[C@@H]2C(C)=C[C@H]1C(=O)c1c(O)c(-c2ccc(O)cc2)c[nH]c1=O | inactive | 18.7 µM (active) | inactive | 23.6 µM (active) | inactive | 14.8 µM (active) |  |  |  | inactive | 
c1ccc2nc3c(cc2c1)[nH]c1ccccc13 | inactive | inactive | inactive | inactive | inactive | 16.6 µM (active) | inactive | inactive | inactive | inactive | 
C/C=C1/CN2CC[C@@]34c5ccccc5N(C)[C@@H]3[C@@H]2C[C@@H]1[C@H]4C(=O)OC | inactive | inactive | inactive | inactive | inactive | inactive | inactive | inactive | inactive | inactive | 
CCC(=O)N[C@@H](C[C@H](C)C(Cl)(Cl)Cl)C(=O)N1C(=O)C=C(OC)[C@@H]1C[C@H](C)C(Cl)Cl | inactive | inactive |  | inactive | inactive |  | inactive |  | inactive | inactive | 
CCCC[C@@H](C)/C=C1/CN2CCC[C@H]2[C@@](C)(O)[C@@H]1O | inactive | inactive | inactive | inactive | inactive | inactive | inactive | inactive | inactive | inactive | 
C=C(C)[C@H]1C(=O)c2c3c(cc4c5c(n1c24)[C@@]1(C)[C@@H](CC[C@H]2[C@](C)(/C=C/C=C(\C)C(=O)O)[C@@H](O)CC[C@@]21C)C5)C1=CC(C)(C)OC(C)(C)[C@H]1[C@@H]3O |  | 16.6 µM (active) |  | 6.66 µM (active) | 13.7 µM (active) | 16.6 µM (active) |  |  |  |  | 
C1=C2CCCN[C@H]2C2CC1[C@H]1CCCCN1C2 (some centres not stated) | inactive | inactive | inactive | inactive | inactive | inactive | inactive | inactive | inactive |  | 
